Screens as filed in PubChem.
Rango-impB inh = prevents formation of the Rango-importin beta complex; Rango CFP/YFP FRET sensor + importin beta, 45 min; Potency, µM (doses to about 92.2 µM), for the others: at the top dose inhibition of complex formation; 0.031% of 340,000 active;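 note: potency is the fitted concentration of half-maximal effect; 0% = DMSO wells and 100% = buffer wells lacking importin beta; nearly all actives have a fitted effect of over 15% in size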
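FRET biosensor (snurportin 1 IBB flanked by EYFP and cerulean), 50 nM, with compound 5 min, then 0.125 microM importin beta in PBS, 1 mM DTT, 0.02% Tween-20, 0.1% BSA. CFP/YFP ratio read after 45 min at room temperature; pre-read flags interference.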
ClpP mod = qHTS Assay for Activators of ClpP | ATP-dependent Clp protease proteolytic subunit (Bacillus subtilis (strain 168)), P80244 | purified B. subtilis ClpP, FRET peptide cleavage, 20 min | Potency, µM (doses to about 57.5 µM), for the others: at the highest dose activity change, negative = active | 1.9% of 340,000 active | AID 651965, 2013; active = well fitted falling curve with a large enough effect; inconclusive = small, poorly fitted or top-dose-only effect; inactive = no such curve, though single readings can be large or run the other way; note: potency is the fitted concentration of half-maximal effect; the source files actives as falling curves though it sought activators and does not explain the sign; nearly all actives have a fitted effect of over 65% in size
Target sequence (P80244 whole entry, looked up): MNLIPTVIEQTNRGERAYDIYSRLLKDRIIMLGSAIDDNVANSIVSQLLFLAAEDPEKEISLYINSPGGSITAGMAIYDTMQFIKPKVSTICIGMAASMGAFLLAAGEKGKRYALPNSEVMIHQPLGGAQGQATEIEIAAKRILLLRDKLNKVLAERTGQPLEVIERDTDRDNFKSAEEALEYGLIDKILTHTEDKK
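Buffer: 100 mM Tris/HCl pH8, 100 mM KCl, 0.05% low protease BSA, 2.5% glycerol, 0.01% Tween-20. ClpP 10 microg/mL final; 20 min RT; delta FRET normalized to ADEP and DMSO controls.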
MBNL1 CUG block = inhibitors of human MBNL1 binding to CUG repeat RNA | Q9NR56 | TR-FRET MBNL1-His/biotin-(CUG)12 binding, 665/545 ratio | Potency, µM (series often up to 57.5 µM), for the others: top-dose activity change, negative = inhibition, usual class: inhibitors | 0.036% of 280,000 active; active = well fitted inhibition curve with a large enough effect in the signal ratio, with a control signal flat, not every such curve was filed as active; inconclusive = small, poorly fitted or top-dose-only effect, or effect the other way, or a change in a side signal; inactive = no such curve, though single readings can be large or run the other way; the % refers to the signal ratio; note: potency is the fitted concentration of half-maximal effect; % is set by controls: 0 for no effect and ±100 for the full control effect
Target sequence (Q9NR56 whole entry, looked up): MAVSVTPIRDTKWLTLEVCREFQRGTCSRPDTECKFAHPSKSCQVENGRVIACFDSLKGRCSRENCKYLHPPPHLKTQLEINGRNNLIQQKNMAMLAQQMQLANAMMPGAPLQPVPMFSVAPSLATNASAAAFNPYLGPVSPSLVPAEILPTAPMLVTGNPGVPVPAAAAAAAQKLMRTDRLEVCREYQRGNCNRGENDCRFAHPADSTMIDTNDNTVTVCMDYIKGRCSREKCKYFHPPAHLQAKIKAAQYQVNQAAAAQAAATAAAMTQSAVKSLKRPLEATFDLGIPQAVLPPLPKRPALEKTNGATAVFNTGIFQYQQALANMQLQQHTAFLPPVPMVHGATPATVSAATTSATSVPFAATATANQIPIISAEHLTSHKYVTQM
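TR-FRET readout: Ex 340 nm, 665/545 nm emission ratio, normalized to buffer-only (basal) and MBNL1-(CUG)12 controls. Complex of MBNL1-His with Biotin-(CUG)12, compounds 92 nM–58 uM, incubated 60 min at room temperature.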
CBFb RUNX1 block = CBF-beta/RUNX1 interaction disruption | Q01196+Q13951 | AlphaScreen CBFb-His/RUNX1-biotin binding, biochemical | Potency, µM (series often up to 59.8 µM), inactives show top-dose activity, negative = inhibition, hits mostly inhibitors | 230,000 tested, under 10 active | AID 1477; active = well fitted curve in the direction sought with a large enough effect; inconclusive = small, poorly fitted or top-dose-only effect, or effect the other way, or another doubt; inactive = no such curve, though single readings can be large or run the other way; note: % of control where 0% means no effect
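AlphaScreen binding: CBFb-His and RUNX1-biotin (30 nM each) preincubated 20 min, compound added for 15 min, then nickel and streptavidin beads for 90 min, all at room temperature. Disruption of the interaction by any mechanism counts as activity.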
Rango dissoc inh = prevents RanGTP from dissociating the Rango-importin beta complex; 0.071% of 340,000 active; AID 540253; Potency, µM (top dose mostly 46.1 µM), without a hit: at the top dose activity change, negative = inhibition; Biochemical FRET Rango-importin beta, RanGTP-induced dissociation; note: potency is the fitted concentration of half-maximal effect; % of control where 0% means no effect; nearly all actives have a fitted effect of over 45% in size
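Compounds preincubate 5 min with complex of recombinant Rango and importin beta in PBS with 1 mM DTT. Ran (0.6 uM) loaded with 2 mM GTP plus 0.2 uM RCC1 starts dissociation; FRET is recorded 45 min later.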
* = called active by the depositor; ? = inconclusive; . = no result given. The sample as a whole holds a higher share of hits than the screen did. Unless noted, calls come from the whole dose curve.

SMILES	Rango-impB inh	ClpP mod	MBNL1 CUG block	CBFb RUNX1 block	Rango dissoc inh
COc1ccc(CCN2C(=O)CN(C3CCCCCC3)C(=O)C2c2ccc(OC(C)C)c(OC)c2)cc1OC (stereo unspecified)	.	-3%	.	.	.
N#CC1=C(N)Oc2c(ccc3cccnc23)C1c1cccnc1 (stereo unspecified)	0%	25µM*	?	?	-27%
O=S(=O)(Nc1ccc2ccccc2c1)c1ccccc1	0%	14µM*	-6%	7%	3%
Cn1c(=O)c2c(-c3ccccc3)n(-c3ccccc3O)cc2n(C)c1=O	3%	28µM*	7%	1%	1%
O=c1[nH]c(=O)c2ncn(C3OC(CO)C(O)C3O)c2[nH]1 (stereo unspecified)	.	-7%	.	.	.
O=C(Nc1cccc(-c2nnc(-c3ccco3)o2)c1)c1ccccc1	2%	.	3%	3%	-10%
Cc1c(C#N)c2ncn(Cc3ccccn3)c(=O)c2n1-c1ccccc1	4%	28µM*	6%	-6%	2%
CC(C)CCNc1nc(-c2ccco2)c2c(c1C#N)CCCC2	?	14µM*	4%	23%	?
CC(C)Sc1ncc(Cl)c(C(=O)Nc2nc3ccc(S(C)(=O)=O)cc3s2)n1	.	2%	.	.	.
COc1cc(OC)c2c(C)c(Cl)c(=O)oc2c1	1%	2.8µM*	14%	2%	11%
Cc1ccnc(NS(=O)(=O)Cc2ccccc2)c1	-1%	40µM*	-12%	1%	-5%
O=C(Cn1c(-c2cccs2)cc2cc(Cl)ccc21)N1CCCCC1	.	35µM*	.	.	.
O=C(Nc1cccc(Cl)c1)Nn1cnnc1	4%	1%	25µM*	2%	2%
CCN(CC)C(=O)c1cc2c(=O)n3cccc(C)c3nc2n1C	0%	32µM*	107%	8%	16%
COc1ccccc1OCC(=O)Nc1cccc(-c2nnc(-c3ccco3)o2)c1	?	.	-2%	-12%	-9%
O=C(c1cnc(N2CCCCC2)c2ccccc12)N1CCN(c2ccc(Cl)cc2)CC1	.	25µM*	.	.	.
CCC(C(=O)Nc1ccccc1C(=O)OC)n1nc(C)c2c(C)n(-c3ccc(C)cc3)nc2c1=O (stereo unspecified)	.	4%	.	.	.
O=[N+]([O-])c1ccc2nc(CO)[nH]c2c1	.	1%	.	.	.
Cc1cn2c(=O)cc(COc3cccc(NC(=O)c4ccc(C(C)(C)C)cc4)c3)nc2s1	.	28µM*	.	.	.
Cc1ccccc1NC(=O)c1c(NC(=O)c2ccco2)sc2c1CCC(C(C)(C)C)C2 (stereo unspecified)	.	-5%	.	.	.
Oc1ccc(Br)cc1/C=N/n1c(C2CCCCC2)n[nH]c1=S	?	.	7%	.	15µM*
Cc1ccc(-c2nnn3c2nc(NCCc2ccc(S(N)(=O)=O)cc2)c2ccccc23)cc1	?	1%	.	-3%	?
CCCSc1ccc2nc(-c3ccccc3)cn2c1	-3%	22µM*	22%	2%	-4%
CCN(Cc1cc2cc(OC)ccc2[nH]c1=O)C(=O)Cc1ccc(OC)cc1	3%	28µM*	4%	5%	?
CNC(=O)c1cc(C)c(-c2ccccc2)s1	-5%	32µM*	?	-3%	-10%
SMILES	Rango-impB inh	ClpP mod	MBNL1 CUG block	CBFb RUNX1 block	Rango dissoc inh
Cc1c(NC(=O)c2cc(=O)c3cc(Cl)ccc3o2)c(=O)n(-c2ccccc2)n1C	.	-2%	.	.	.
O=C(CN(Cc1ccccc1)S(=O)(=O)c1ccc(Br)cc1)NCC1CCCO1 (stereo unspecified)	0%	25µM*	0%	.	11%
Cc1ccc(C2NC(=O)c3c(sc4c3CCN(C)C4)N2)s1 (stereo unspecified)	?	25µM*	?	?	?
CN(C)CCNC(=O)c1ccc(Cn2c(SCc3ccc(F)cc3)nc3cccnc32)cc1	.	4%	.	.	.
CCCNS(=O)(=O)c1ccc2nc(NC(=O)c3ccc(F)cc3)sc2c1	.	1%	.	.	.
O=C(CSc1ccccc1)NCc1ccc2c(c1)CCN2C(=O)c1ccc(F)cc1	.	-2%	.	.	.
CCOC(=O)c1[nH]c(C)c(CCC(=O)NC(C)c2ccccc2)c1C (stereo unspecified)	.	1%	.	.	.
CNC(=O)COc1ccccc1C(=O)Nc1ccccc1	.	-9%	.	.	.
O=C(Nc1ccc(Br)cc1)C1CCN(c2ncccn2)CC1	.	-6%	.	.	.
CCC(C)NC(=O)CSC1=Nc2ccccc2C2=NC(CC(=O)NCc3ccccc3)C(=O)N12 (stereo unspecified)	?	28µM*	1%	-2%	10%
O=C(NCc1ccccc1)c1nccnc1CO	-5%	16µM*	-4%	.	-7%
O=C(Cn1c(=O)n2nc(-c3ccccc3)nc2c2ccccc21)Nc1ccccc1C(F)(F)F	.	0%	.	.	.
c1ccc(CSc2nnc(-c3ccncc3)o2)cc1	0%	-10%	-4%	5%	10%
CCCn1c2ccccc2c2nnc(SCc3[nH]c(=O)[nH]c3C(=O)CCCCC(=O)OCC)nc21	0%	2%	?	5%	-9%
Cc1cc(C)cc(OCCSc2nc3ccc(NC(=O)c4cccs4)cc3s2)c1	.	0%	.	.	.
COc1ccc(OC)c(NC(=O)Cn2nc3c(cc2=O)CCCC3)c1	.	-2%	.	.	.
COc1ccc(C2c3c(n(C)c4ccccc34)C(=O)N2CC(=O)Nc2ccccc2F)cc1 (stereo unspecified)	.	-29%	.	.	.
Cn1ncc([N+](=O)[O-])c1C(=O)Nc1ccc2c(c1)OCCO2	0%	32µM*	?	0%	-5%
Cc1cc(N2CCN(Cc3ccccc3)CC2)n2nc(C)c(-c3ccccc3)c2n1	0%	32µM*	1%	4%	-2%
CCCn1c(=O)c2sccc2n2c(CCCC(=O)Nc3ccccc3F)nnc12	.	-9%	.	.	.
CCCSc1nnc(NC(=O)c2cc(=O)c3ccccc3o2)s1	.	3%	.	.	.
COC(=O)c1cc2c(C)nn(-c3ccccc3)c2s1	?	32µM*	18%	14%	3%
O=C(OCc1ccc(C(=O)c2ccccc2)cc1)c1cccc(-c2nnc(-c3ccccc3)o2)c1	4%	-2%	-9%	5%	14%
NS(=O)(=O)c1cccc(NC(=O)CSc2nc3ccc(Cl)cc3[nH]2)c1	-2%	14µM*	-5%	29%	10%
O=C(COCc1cc(-c2ccc(F)cc2)on1)Nc1cc(Cl)cc(Cl)c1	.	2%	.	.	.
CCn1cc(C(=O)NCc2ccc3c(c2)OCO3)c(=O)c2cc(F)c(N3CCN(C(=O)c4ccco4)CC3)cc21	-6%	25µM*	-2%	-1%	0%
CCCNC(=O)CSc1nc(-c2ccc(OC)cc2)cc(C(F)(F)F)n1	.	3.2µM*	.	.	.
COc1ccc(-c2ccc(-c3noc(-c4ccccc4OC)n3)c(OC)n2)cc1	?	13%	14%	-15%	?
Cc1cc(NC(=O)C(C)(C)C)cc(-c2nc3ncccc3o2)c1O	.	0%	.	.	.
